Screening data deposited in PubChem BioAssay by National Center for Advancing Translational Sciences (NCATS).
G9a inh – G9a (human) methyltransferase inhibition. AID 504332. Potency, µM (highest dose often 102 µM), for the others: top-dose activity, negative = inhibition, actives largely listed as inhibitors. G9a H3K9 monomethylation, AlphaScreen, 2 h. Q96KQ7. 350,000 compounds, 8.8% hits; further: potency means the concentration at half of the fitted maximal effect; on the % scale 0 is the no-effect control and ±100 the full control effect; nearly all actives have a fitted effect of over 75% in size
Target sequence (Q96KQ7 913-1193 limits assumed): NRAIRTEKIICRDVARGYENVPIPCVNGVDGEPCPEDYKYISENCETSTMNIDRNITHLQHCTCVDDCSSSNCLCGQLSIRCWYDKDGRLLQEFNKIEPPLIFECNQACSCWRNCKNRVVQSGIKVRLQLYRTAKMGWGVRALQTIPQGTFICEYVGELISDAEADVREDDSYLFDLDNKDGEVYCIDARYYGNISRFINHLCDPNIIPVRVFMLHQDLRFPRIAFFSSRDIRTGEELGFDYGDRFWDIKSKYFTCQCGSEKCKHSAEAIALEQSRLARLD
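Enzyme 20 nM + cpd, 15 min RT; add b-H3K9 pep 500 nM / SAM 20 uM; 2 h RT; anti-H3K9me1 Ab 0.5 ug/mL + SA donor / anti-rabbit acceptor beads 20 ug/mL each, 10 min; AlphaScreen read.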
Sfp inh – blocks B. subtilis Sfp PPTase activity. Biochemical Sfp PPTase activity, qHTS. Potency, µM, for inactives: largest response in the series, negative = inhibition, usual class: inhibitors. 310,000 compounds, 3.5% hits;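 further: the enzyme is Sfp with the accession as filed and its product quenches rhodamine fluorescence; potency means the concentration at half of the fitted maximal effect; 0% = enzyme reaction without inhibitor and -100% = no enzyme wells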
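Fluorescence-quenching assay with 15 nM Sfp, 5 uM rhodamine-CoA and 12.5 uM BHQ-2-labelled ybbR peptide in pH 7.6 Hepes/MgCl2 buffer. Enzyme was pre-incubated with compound for 15 min at room temperature. Rate was taken from the 30-min fluorescence change (525/598 nm).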
HP1b chromo inh – inhibitors of HP1-beta chromodomain binding to methylated histone tails; AlphaScreen HP1-beta / biotin-H3K9me3 peptide binding; Potency, µM (titrated, usually from 114 µM), for the others: at the top dose activity change, negative = inhibition, usual class: inhibitors; 390,000 compounds, 0.56% hits; AID 540317; further: potency means the concentration at half of the fitted maximal effect; nearly all actives have a fitted effect of over 70% in size
Target sequence (P83916 whole entry, looked up): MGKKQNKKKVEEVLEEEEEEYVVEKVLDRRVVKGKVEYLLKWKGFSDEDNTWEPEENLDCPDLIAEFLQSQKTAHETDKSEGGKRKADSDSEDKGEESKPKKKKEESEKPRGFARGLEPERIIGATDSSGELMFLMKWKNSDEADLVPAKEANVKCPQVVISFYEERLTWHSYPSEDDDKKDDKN
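HP1-beta protein (50 nM final) preincubated 30 min at room temperature with biotinylated H3(1-18)K9me3 peptide (50 nM) in PBS pH 7.4, 0.01% Tween-20, then compound added for 30 min. AlphaScreen streptavidin donor/nickel chelate acceptor beads (10 ug/mL final), 30 min dark, luminescence read.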
JMJD2A Tudor – blocks the human JMJD2A Tudor domain; O75164; AlphaScreen JMJD2A-Tudor / H3K4me3 peptide binding; Potency, µM (series often up to 114 µM), for the others: at the highest dose activity change, negative = inhibition, usual class: inhibitors; 390,000 compounds, 4.4% hits; AID 504339; further: potency means the concentration at half of the fitted maximal effect; on the % scale 0 is the no-effect control and ±100 the full control effect; nearly all actives have a fitted effect of over 50% in size
BAZ2B block – inhibitors of human BAZ2B bromodomain | AlphaScreen BAZ2B-H3K14Ac peptide displacement | Potency, µM (titrated, usually from 114 µM), without a hit: at the top dose activity change, negative = inhibition, most hits filed as inhibitors | 360,000 compounds, 4.4% hits; further: potency means the concentration at half of the fitted maximal effect; on the % scale 0 is the no-effect control and ±100 the full control effect; nearly all actives have a fitted effect of over 60% in size
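AlphaScreen displacement: compounds (up to 110uM) incubated 30 min at room temperature with a preformed 50 nM BAZ2B/50 nM biotinylated H3K14Ac peptide complex in PBS pH 7.4 with Tween-20. Donor and acceptor beads at 10 ug/mL final added, 20 min light-protected before reading.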
Sfp inh conf – confirmation of Bacillus subtilis Sfp PPTase inhibitors; Sfp PPTase enzymatic assay, qHTS titration; Potency, µM (titrated, usually from 114 µM), inactives show at the highest dose activity change, negative = inhibition, usual class: inhibitors; AID 2701; 380 compounds, 79% hits; shares compounds with Sfp inh;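 further: potency means the concentration at half of the fitted maximal effect; plate controls were uninhibited Sfp reaction for no effect and no enzyme control for full effect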
Target sequence (Q9F4F7 whole entry, looked up): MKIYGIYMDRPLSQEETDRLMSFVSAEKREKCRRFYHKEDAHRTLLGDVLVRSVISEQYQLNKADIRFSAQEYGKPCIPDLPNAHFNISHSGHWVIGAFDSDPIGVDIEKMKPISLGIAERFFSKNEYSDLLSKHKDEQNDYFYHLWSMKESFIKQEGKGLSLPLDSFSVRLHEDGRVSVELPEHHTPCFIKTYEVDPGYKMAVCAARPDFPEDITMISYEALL
Sfp PPTase gel – Inhibits B. subtilis Sfp phosphopantetheinylation. Potency, µM, hits mostly inhibitors. purified Sfp, gel-based phosphopantetheinylation read-out. 210 compounds, 20% hits. shares compounds with Sfp inh;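 active means potency below 100 µM; inconclusive means dose-dependent response but potency above 100 µM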;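 further: band intensities scaled against SCH202676 control wells before curve fitting; potency is an IC50 for inhibitors of Sfp transfer activity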
* = called active by the depositor; [ ] = remark or other dose. Only some compounds are listed: those with a hit (about 12% of all), similar ones and a draw of the others. Unless noted, the call rests on the fitted dose curve; in most records, active means well fitted curve in the direction sought with a large enough effect; inconclusive means small, poorly fitted or top-dose-only effect, or another doubt; inactive means no such curve, though single readings can be large; an effect the other way counts as inactive or inconclusive.

For Cc1ccc(-c2cnc(-c3ccncc3)o2)cc1 the results were G9a inh inconclusive, Sfp inh 56.2µM*, HP1b chromo inh 37.6%, JMJD2A Tudor -8.7%[57.1 µM], BAZ2B block 0.6%, Sfp inh conf 3.1% and Sfp PPTase gel inactive.
Screening NCCc1c(-c2ccccc2)n(-c2ccccc2)c2ccccc12 returned G9a inh 44.7µM*, Sfp inh 15.8µM*, HP1b chromo inh inconclusive, JMJD2A Tudor 31.6µM*, BAZ2B block 22.4µM*, Sfp inh conf 41.8µM* and Sfp PPTase gel inactive.
Screening CCc1c(C)sc(NC(=O)c2ccoc2C)c1C(N)=O returned G9a inh 7.08µM*, Sfp inh 11.2µM*, HP1b chromo inh 28.2µM*, JMJD2A Tudor 56.2µM*, BAZ2B block inconclusive and Sfp inh conf 8.35µM*.
c1csc(-c2nc3ccccc3s2)c1 was read as G9a inh 20µM*, Sfp inh 35.5µM*, HP1b chromo inh 28.9%, JMJD2A Tudor 8.8%, BAZ2B block 44.6%, Sfp inh conf 46.9µM* and Sfp PPTase gel inconclusive.
For Cc1ccc(CNS(=O)(=O)c2cnc(N)nc2)cc1 the results were G9a inh 5.4%[59 µM], HP1b chromo inh 33.9%[57 µM], JMJD2A Tudor -3.5% and BAZ2B block 0.6%.
`O=C(O)CCC(=O)Nc1sc2c(c1C(=O)Nc1ccccc1)CCCCC2` gave G9a inh 28.2µM*, Sfp inh 12.6µM*, HP1b chromo inh -12.8%, JMJD2A Tudor -31.5%, BAZ2B block -18.1% and Sfp inh conf 14.8µM*.
COc1cccc(/C=C/C(=O)NNC(=O)c2ccco2)c1OC was read as G9a inh inconclusive, HP1b chromo inh 40.7%, JMJD2A Tudor -9.2% and BAZ2B block -10.8%.
For COCCn1c(CN2CCN(c3ccc(OC)cc3)CC2)nc2c1c(=O)n(C)c(=O)n2C the results were G9a inh -12.8%[59 µM], Sfp inh 23.8%, HP1b chromo inh 22.6% and JMJD2A Tudor 1.1%.
Screening COc1cc2c(c(OC)c1OC)C(=O)C(=Cc1ccccc1)O2 returned HP1b chromo inh 61.2% and JMJD2A Tudor 4.8%.
CC(NC(=O)c1sc2cc([N+](=O)[O-])ccc2c1Cl)C(C)(C)C (stereo unspecified) was read as G9a inh 1.58µM*, Sfp inh 7.94µM*, HP1b chromo inh 6.31µM*, JMJD2A Tudor 50.1µM*, BAZ2B block -15.8%, Sfp inh conf 0.527µM* and Sfp PPTase gel 0.69µM*.
Screening CCCCCC(=O)Nc1nc(C)c(-c2csc(Nc3ccc(Cl)cc3)n2)s1 returned G9a inh 41.5%[0.501 µM], Sfp inh 4.5%, HP1b chromo inh -22.3%, JMJD2A Tudor inconclusive and BAZ2B block inconclusive.
O=C(CSc1ccc2ccccc2n1)c1ccc2c(c1)OCO2 was read as G9a inh 125.6%, Sfp inh -2.1%, HP1b chromo inh 79.3%, JMJD2A Tudor -4.5% and BAZ2B block 39.9%.
For Cn1cccc1C(=O)N1CCC2(CC1)CN(Cc1ccc(C#N)cc1)C2 the results were G9a inh -3.4%[12.7 µM] and Sfp inh 14.5%.
CCc1cc(CNC(=O)c2ccc3nc(Cc4ccc(OC)c(OC)c4)oc3c2)on1 was read as Sfp inh 9.8%, HP1b chromo inh 17.6%, JMJD2A Tudor -11.0% and BAZ2B block -5.3%.
Screening CCc1ccc2c(c1)Sc1ccccc1CC2N1CCN(C)CC1 (stereo unspecified) returned HP1b chromo inh -9.4% and JMJD2A Tudor -35.5%.
Cc1ccc(C(=O)N2CCC(N3CCN(Cc4ccc(F)cc4)C(=O)C3=O)CC2)cc1 was read as G9a inh 6.6%[59 µM], HP1b chromo inh 19.4%, JMJD2A Tudor -6.5% and BAZ2B block -3.6%.
`Cc1ccc(NC(=O)CSc2nc3c(c(=O)[nH]2)CN(Cc2ccccc2)CC3)cc1Cl` gave G9a inh -6.8%[59 µM], HP1b chromo inh 16.2%, JMJD2A Tudor -22.5% and BAZ2B block -4.2%.
For Cc1ccc2c(c1)CCCN2C(=O)Nc1ccc2c(c1)OCO2 the results were G9a inh inconclusive, Sfp inh 3.16µM*, HP1b chromo inh -37.2%, JMJD2A Tudor 56.2µM*, BAZ2B block inconclusive, Sfp inh conf inconclusive and Sfp PPTase gel inactive.
For COCCNC(=O)c1c(N)sc2c1CCCC2 the results were G9a inh inconclusive, Sfp inh 14.1µM*, BAZ2B block inconclusive and Sfp inh conf 37.3µM*.
For O=c1cnc2cnc(OCc3ccccc3)nc2n1Cc1ccc(F)cc1 the results were G9a inh 2.5%[12.7 µM] and Sfp inh -3.8%.
`S=C(NCCN1CCOCC1)N/N=C/c1cccs1` gave G9a inh 30.7%[2.33 µM], Sfp inh -1.5%, HP1b chromo inh 30.3%, JMJD2A Tudor -26.8% and BAZ2B block -11.0%.
OC(C#Cc1ccccn1)c1cccs1 (stereo unspecified) was read as G9a inh -113.8%[12.7 µM], Sfp inh 17.8µM*, HP1b chromo inh inconclusive, JMJD2A Tudor 44.7µM*, BAZ2B block 7.08µM*, Sfp inh conf 46.9µM* and Sfp PPTase gel inactive.
`CCc1ccc(OCC2c3cc(OC)c(OC)cc3CCN2C(=S)NC)cc1` (stereo unspecified) gave G9a inh inconclusive, Sfp inh 17.4%, HP1b chromo inh -22.4%, JMJD2A Tudor inconclusive and BAZ2B block inconclusive.
`CN(C)CCCNC(=O)c1ccc(-c2nc(-c3ccc(Cl)cc3)cs2)cc1` gave G9a inh inconclusive, Sfp inh 25.1µM*, HP1b chromo inh -1.7%, JMJD2A Tudor -31.2%, BAZ2B block -35.0%, Sfp inh conf 59.1µM* and Sfp PPTase gel inactive.
For O=C(CC(Nc1ccccc1)C(=O)O)c1ccccc1 (stereo unspecified) the results were G9a inh inconclusive, Sfp inh 15.8µM*, HP1b chromo inh 38.1%, JMJD2A Tudor -15.1%, BAZ2B block -30.6%, Sfp inh conf 41.8µM* and Sfp PPTase gel inactive.
`Cc1ccc(Nc2cc(C)nc(NCc3ccccc3)n2)cc1` gave G9a inh 1.6%[59 µM], Sfp inh 12.6µM*, HP1b chromo inh -12.9%, JMJD2A Tudor -30.1%, BAZ2B block -8.7%, Sfp inh conf 29.6µM* and Sfp PPTase gel inactive.
O=S(=O)(c1cccs1)N1CN(C2CCCC2)c2nc3ccccc3nc21 was read as G9a inh inconclusive, Sfp inh 0.0%, HP1b chromo inh 11.3%, JMJD2A Tudor -31.4% and BAZ2B block inconclusive.
